Hits are enriched below; roughly 5.3% of the tested compounds scored in any of these assays.
HP1b binding inh: HP1-beta chromodomain-methylated histone interaction inhibition; Potency, µM (highest dose often 114 µM), inactives show top-dose activity change, negative = inhibition, hits mostly inhibitors; P83916; 390,000 tested, 0.56% active; AlphaScreen HP1-beta / biotin-H3K9me3 peptide binding; also: potency is read from the fitted curve at half-maximal effect; nearly all actives have a fitted effect of over 70% in size
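Compound inhibition of the preformed complex between 50 nM HP1-beta and 50 nM biotinylated H3K9me3 peptide was read by AlphaScreen. Buffer was PBS pH 7.4 with 0.01% Tween-20. Incubations ran 30 min at room temperature, with 10 ug/mL donor/acceptor beads.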
Six1-Eya2 blk: inhibitors of human Six1/Eya2 interaction. Q15475+O00167. AlphaScreen GST-Six1/His-Eya2 binding, biochemical; hits give low values. activity change, % (no concentration beside the values). 360,000 tested, 0.56% active; in the data active = activity change below about -65%; inconclusive = mostly about -30% to -63%; also: % is scaled to controls: 0 for no effect and ±100 for the full control effect
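Homogeneous AlphaScreen proximity assay pairing GST-Six1 with His-tagged Eya2 (added as 5X mix: 250 nM and 500 nM) in 50 mM Tris pH 8.0, 300 mM NaCl, 1 mM TCEP. Glutathione donor and nickel acceptor beads; 1 h, 37 °C, dark.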
CtBP-E1A blk: blocks the CtBP interaction with E1A; AlphaScreen GST-E1A/His-CtBP binding, 1536-well; hits give low values; activity change, % (no concentration beside the values); 340,000 tested, 0.49% active; in the data active = activity change below about -65%; inconclusive = mostly about -30% to -63%; also: % is scaled to controls: 0 for no effect and ±100 for the full control effect
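In 5 uL wells, 23 nL compound meets equimolar GST-E1A and His-CtBP (5X stock 125 nM each) for 2 h, 37 °C. Beads (5X, 50 ug/mL) then 1 h, 37 °C, dark.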
BAZ2B inh: inhibitors of human BAZ2B bromodomain; AlphaScreen BAZ2B-H3K14Ac peptide displacement; Potency, µM (series often up to 114 µM), inactives show at the top dose activity change, negative = inhibition, usual class: inhibitors; 360,000 tested, 4.4% active; Q9UIF8; also: potency is read from the fitted curve at half-maximal effect; % is scaled to controls: 0 for no effect and ±100 for the full control effect; nearly all actives have a fitted effect of over 60% in size
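AlphaScreen luminescence quantifies BAZ2B engagement of H3K14Ac peptide; the protein and biotinylated peptide are both at 50 nM final, buffer PBS pH 7.4 with 0.01% Tween-20, all steps at room temperature.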
JMJD2A Tudor inh: JMJD2A Tudor domain (human) inhibition; Potency, µM (highest dose often 114 µM), inactives show at the highest dose activity change, negative = inhibition, actives largely listed as inhibitors; O75164; AlphaScreen JMJD2A-Tudor / H3K4me3 peptide binding; 390,000 tested, 4.4% active; also: potency is read from the fitted curve at half-maximal effect; % is scaled to controls: 0 for no effect and ±100 for the full control effect; nearly all actives have a fitted effect of over 50% in size
TDP1 inh: inhibitors of human tyrosyl-DNA phosphodiesterase TDP1; recombinant TDP1, AlphaScreen DNA substrate cleavage; Potency, µM (titrated, usually from 130 µM), without a hit: at the top dose activity change, negative = inhibition, usual class: inhibitors; 350,000 tested, 0.28% active; AID 485290; also: potency is read from the fitted curve at half-maximal effect; % is scaled to controls: 0 for no effect and ±100 for the full control effect; nearly all actives have a fitted effect of over 40% in size
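Recombinant human Tdp1 (E. coli-expressed, 1 nM final) preincubated with compounds 15 min at room temperature, then 5'-biotin/3'-phosphotyrosine-FITC DNA substrate (15 nM final) added for 5 min. AlphaScreen beads (10 ug/ml final) added 10 min; cleavage lowers signal.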
Active calls of the source: *; ? = inconclusive; nt = no result shown; [ ] = another dose, or the depositor's remark. Unless noted, calls follow the shape of the dose curve; as a rule, active = well fitted inhibition curve with a large enough effect; inconclusive = small, poorly fitted or top-dose-only effect; inactive = no such curve, though single readings can be large or run the other way.

SMILES	HP1b binding inh	Six1-Eya2 blk	CtBP-E1A blk	BAZ2B inh	JMJD2A Tudor inh	TDP1 inh
COc1ccc(N/C(=C(/C(Cl)=C(Cl)Cl)[N+](=O)[O-])n2nnc3ccccc32)cc1	nt	nt	nt	50µM*	nt	6%
Cc1nc2nc(CC(=O)O)[nH]n2c(=O)c1[N+](=O)[O-]	20%	-2	5	-16%	18µM*	-4%
CC(=NNC(=S)N1CCN(C2CCCCCC2)CC1)c1ccccn1	?	-92*	0	nt	18µM*	nt
CC(=O)Nc1ccc(NS(=O)(=O)c2ccc3c(c2)n(C)c(=O)n3C)cc1	49%	11	6	79µM*	-8%	nt
Cc1cccc(NC(=O)CCc2c(C)nc3nc(CNC(=O)c4cccc(F)c4)nn3c2C)c1	48%	nt	nt	-2%	2%	3%
O=C(NCCc1ccc(Cl)cc1)c1cc(-c2ccncc2)nc2ccccc12	56%	-2	1	-10%	-3%[11.4 µM]	nt
O=C(CSc1ncn[nH]1)c1ccco1	?	4	1	0%	-5%[11.4 µM]	nt
Cc1ccc(CNC(=O)CSCc2cccc(F)c2)cc1	-6%	-16	7	nt	50µM*	-5%
COc1cc(C=C2C(=O)c3ccccc3C2=O)cc(OC)c1OC	42%	1	12	-31%	-3%	-2%
CCOC(=O)N1CCC(NC(=O)c2ccc3c(c2)N(Cc2cc(C)ccc2C)C(=O)c2ccccc2S3=O)CC1 (stereo unspecified)	23%	nt	nt	-15%	-19%	-1%
C#CCOCCOCCOCCNc1nc(N2CCN(C(=O)CCCCCCCCCCNC(=O)[C@H](CCCCN)n3cc(C[C@@H](C)CC)nn3)CC2)nc(N2CCN(C(=O)CCCCCCCCCCNC(=O)[C@H](CCCCN)n3cc(C[C@@H](C)CC)nn3)CC2)n1	71µM*	-3	-12	nt	50µM*	nt
Cc1ccc(CN2CCN(/N=C/C(Br)=C\c3ccccc3)CC2)cc1	-24%	-28	-20	32µM*	?	11%
COc1cccc(CC(=O)NCc2ccc3c(c2)CCN3C(C)=O)c1	31%	nt	nt	-12%	-6%	0%
COc1ccc(CC2=CC(=O)c3ccccc3C2=O)cc1	13µM*	1	nt	14µM*	25µM*	nt
CN1C(C(=O)Nc2ccc(C(=O)O)cc2)=C(O)c2ccccc2S1(=O)=O	-6%	0	-19	-29%	79µM*	-1%
CCOc1ccc(C(=O)N/N=C(/C)C2C(=O)c3ccccc3C2=O)cc1	22%	-2	5	1%	35µM*	7%
COc1ccc(S(=O)(=O)NNC(=O)Cc2csc(C)n2)cc1[N+](=O)[O-]	4%	-1	-10	79µM*	?	-6%[0.505 µM]
O=C(CSc1ccc(-c2ccco2)nn1)N1CCCCC1	24%	8	6	?	-5%	nt
Cc1nn(Cc2n[nH]c(=S)n2Cc2ccccc2)c(C)c1Cl	16%	10	-5	-22%	?	-4%
CCN(CC)c1ccc(NC(=O)c2cnc3ccccn3c2=O)c(C)c1	?	-8	-19	?	45µM*	-2%
CCOc1ccc2nc(SCC)[nH]c2c1	72%	8	5	89µM*	-18%[57.1 µM]	6%
Cc1ccc(S(=O)(=O)N2CCC(c3ccncc3)CC2)c(C)c1	13%	nt	nt	-16%	-14%	3%
Cn1ccnc1SC(=O)N1c2ccccc2Sc2ccccc21	3%	10	11	?	20µM*	4%
O=C(CSc1nc2nn(-c3ccccc3)c(=O)c-2c2n1CCCCC2)c1ccc(O)c(O)c1	28µM*	-25	-5	10µM*	11µM*	-7%
Cc1cc(O)c(C=O)c2c1C(=O)Oc1c(CO)c(O)c3c(c1O2)C(O)OC3=O (stereo unspecified)	?	-80*	-4	20µM*	3.2µM*	nt
SMILES	HP1b binding inh	Six1-Eya2 blk	CtBP-E1A blk	BAZ2B inh	JMJD2A Tudor inh	TDP1 inh
Cc1ncoc1C(=O)N1CCc2c([nH]c3ccccc23)C1C(C)(C)C (stereo unspecified)	19%	0	4	-28%	-22%	4%
Cc1ccc(C)c(NC(=O)CSc2sc3c(O)cc(=O)[nH]c3c2C#N)c1	10%	-3	0	50µM*	-23%	-15%
Cc1ccccc1-c1nc(SCC(=O)NCC2CCCO2)c2c(=O)n(C)c(=O)n(C)c2n1 (stereo unspecified)	16%[57 µM]	nt	nt	7%	-11%	3%
O=C(c1cccc(C(F)(F)F)c1)N1CCN(C2CCCCC2)CC1	-4%	2	-2	5%	-11%	3%
COc1ccc(-n2nc(C(=O)Nc3cc(C)ccn3)c3c4ccccc4n(C)c3c2=O)cc1	24%	nt	nt	nt	-1%	-2%
Oc1ccccc1CNc1cnc2ccccc2c1	27%	-1	-28	10%	-1%	6%[56.1 µM]
Cc1ccc(NC(=O)c2cc(S(=O)(=O)N3CCCC(C)C3)cn2C)c(Br)c1 (stereo unspecified)	14%[57 µM]	nt	nt	-1%	-21%	2%
CN(C)c1ccc(-n2cccc2/C=C/[N+](=O)[O-])cc1	45µM*	1	-21	16µM*	25µM*	11%
C[C@H]1CN([C@@H](C)CO)C(=O)Cc2cc(NC(=O)CCN3CCOCC3)ccc2O[C@@H]1CN(C)Cc1ccc(Oc2ccccc2)cc1	-18%	-6	?	nt	45µM*	5%
Oc1ccc(Cl)cc1-c1cc(-c2ccco2)[nH]n1	7.9µM*	0	9	40µM*	-36%[11.4 µM]	5%
C/C=C/C1=Cc2ccccc2C(CC(=O)OC)N1C(=O)OC (stereo unspecified)	nt	nt	nt	nt	nt	-2%[12.3 µM]
Cc1c(Br)c(-c2n[nH]c(=S)n2Cc2ccco2)nn1C	20%	1	-3	-27%	?	3%
CCCCOc1ccccc1C(=O)N(Cc1sccc1C)C1CCS(=O)(=O)C1 (stereo unspecified)	11%	nt	nt	-4%	-19%	7%
O=S(=O)(O)c1cc(Cl)cc(N=Nc2ccc(O)cc2O)c1O	?	-92*	-90*	nt	20µM*	nt
CCCC[n+]1c(C)sc2ccc(C)cc21	66%	0	0	-15%	-17%	5%
O=C(c1ccccc1)c1ccc(OCC(O)CNCc2ccc(Cl)cc2)cc1 (stereo unspecified)	?	9	-1	56µM*	20µM*	nt
CCCCC[n+]1cccc2c3ccccc3ccc21	14%	5	13	34%	?	13%
C#CCOCCOCCOCCNc1nc(N2CCN(C(=O)[C@H](Cc3cc4ccccc4[nH]3)n3cc([C@@H](N)C(C)CC)nn3)CC2)nc(N2CCN(C(=O)[C@H](CCCCN)n3cc([C@@H](N)CC(C)C)nn3)CC2)n1 (stereo partly specified)	-4%	0	nt	35µM*	45µM*	6%
COc1ccc(N2C(=O)CSC23C(=O)N(CC(=O)Nc2ccccc2F)c2ccccc23)cc1 (stereo unspecified)	22%	nt	nt	5%[57.1 µM]	-25%	4%
COC(=O)C(CCSC)NC(=O)Cn1ncc2c([nH]c3ccccc32)c1=O (stereo unspecified)	18%	nt	nt	0%	-1%	2%
Cc1c(C(=O)OCC2CCCO2)[nH]c2c1C(=O)CC(c1ccco1)C2 (stereo unspecified)	?	-24	4	22µM*	?	?

Screening data as filed in PubChem.
